The source of these data is ChEMBL document CHEMBL1961873, “Compounds: GSK PKIS; Assays: Nanosyn kinase panel” (2012).

Assay [1] concerns the target Death-associated protein kinase 1 (Homo sapiens) (UniProt P53355). Conditions: at 1 µM.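 Also: each value is a mean inhibition figure.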
In assay [2] the target is T1, Serine/threonine-protein kinase DCLK2 (Homo sapiens) (UniProt Q8N568).
T1 sequence (whole entry): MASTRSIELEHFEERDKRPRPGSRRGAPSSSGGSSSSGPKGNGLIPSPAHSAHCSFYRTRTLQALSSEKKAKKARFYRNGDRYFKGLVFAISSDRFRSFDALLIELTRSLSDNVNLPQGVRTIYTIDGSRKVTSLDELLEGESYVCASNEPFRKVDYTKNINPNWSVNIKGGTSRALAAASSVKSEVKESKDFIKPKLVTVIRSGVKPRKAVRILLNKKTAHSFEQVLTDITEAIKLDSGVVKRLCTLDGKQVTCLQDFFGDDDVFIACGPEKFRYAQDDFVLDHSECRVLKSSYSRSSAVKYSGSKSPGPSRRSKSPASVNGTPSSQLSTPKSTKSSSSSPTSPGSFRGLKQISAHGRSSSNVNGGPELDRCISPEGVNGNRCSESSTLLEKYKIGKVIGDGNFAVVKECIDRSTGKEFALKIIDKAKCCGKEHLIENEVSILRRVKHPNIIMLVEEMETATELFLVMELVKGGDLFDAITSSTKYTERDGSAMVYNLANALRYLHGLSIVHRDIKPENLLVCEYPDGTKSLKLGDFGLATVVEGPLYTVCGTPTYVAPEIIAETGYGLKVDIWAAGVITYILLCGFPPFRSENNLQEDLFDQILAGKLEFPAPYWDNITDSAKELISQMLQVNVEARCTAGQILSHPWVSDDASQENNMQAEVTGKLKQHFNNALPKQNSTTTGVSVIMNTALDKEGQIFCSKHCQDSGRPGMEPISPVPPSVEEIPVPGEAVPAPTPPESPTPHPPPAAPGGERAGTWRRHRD
Conditions: at 0.1 µM.

Assay [3] deals with T1, Serine/threonine-protein kinase DCLK2 (Homo sapiens). The note with it: at 1 µM.
Assay [4] deals with MAP kinase-activated protein kinase 2 (Homo sapiens) (UniProt P49137). Conditions: at 0.1 µM.
MAP kinase-activated protein kinase 2 (Homo sapiens), sequence (P49137 whole entry, looked up): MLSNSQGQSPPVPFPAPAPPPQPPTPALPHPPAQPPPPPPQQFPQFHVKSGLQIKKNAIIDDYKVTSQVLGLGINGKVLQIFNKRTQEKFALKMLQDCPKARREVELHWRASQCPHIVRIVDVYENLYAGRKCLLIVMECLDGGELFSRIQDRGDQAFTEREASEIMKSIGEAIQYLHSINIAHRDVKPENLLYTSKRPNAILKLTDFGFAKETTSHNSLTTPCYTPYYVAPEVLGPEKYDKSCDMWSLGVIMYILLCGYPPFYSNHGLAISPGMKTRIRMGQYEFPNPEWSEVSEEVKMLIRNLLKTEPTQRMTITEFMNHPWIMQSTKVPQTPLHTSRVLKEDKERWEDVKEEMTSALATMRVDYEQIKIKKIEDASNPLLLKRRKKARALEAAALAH
For assay [5] the target is unchanged. The note with it: at 1 µM.
Assay [6] addresses MAP kinase-activated protein kinase 3 (Homo sapiens) (UniProt Q16644). The note with it: at 0.1 µM.
For assay [7] the target is unchanged. Conditions: at 1 µM.
Assay [8] deals with Serine/threonine-protein kinase MARK1 (Homo sapiens) (UniProt Q9P0L2). Conditions: at 0.1 µM.
Serine/threonine-protein kinase MARK1 (Homo sapiens), sequence (Q9P0L2 whole entry, looked up): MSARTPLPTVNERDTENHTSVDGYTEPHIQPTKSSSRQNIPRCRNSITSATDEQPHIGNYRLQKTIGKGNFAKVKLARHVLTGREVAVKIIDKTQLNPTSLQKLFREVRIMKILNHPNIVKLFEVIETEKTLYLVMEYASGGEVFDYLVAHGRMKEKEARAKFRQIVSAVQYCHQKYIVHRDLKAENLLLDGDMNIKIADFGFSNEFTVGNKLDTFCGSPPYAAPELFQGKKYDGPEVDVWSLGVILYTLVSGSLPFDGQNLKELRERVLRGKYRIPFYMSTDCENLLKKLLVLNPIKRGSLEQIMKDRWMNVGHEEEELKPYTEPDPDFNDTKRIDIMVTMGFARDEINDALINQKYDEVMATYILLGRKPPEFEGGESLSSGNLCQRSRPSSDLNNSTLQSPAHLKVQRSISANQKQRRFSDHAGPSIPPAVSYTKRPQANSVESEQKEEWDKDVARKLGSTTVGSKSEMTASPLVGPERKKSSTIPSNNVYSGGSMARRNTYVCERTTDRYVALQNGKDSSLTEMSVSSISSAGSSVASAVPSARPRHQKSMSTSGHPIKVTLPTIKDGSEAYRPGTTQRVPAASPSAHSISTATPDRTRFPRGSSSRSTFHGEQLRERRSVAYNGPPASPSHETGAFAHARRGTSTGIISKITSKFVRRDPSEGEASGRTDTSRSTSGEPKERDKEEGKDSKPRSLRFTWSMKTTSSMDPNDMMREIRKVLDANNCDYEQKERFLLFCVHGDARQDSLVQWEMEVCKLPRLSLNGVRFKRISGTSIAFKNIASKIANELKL
Assay [9] has the same target. Conditions: at 1 µM.
For assay [10], the target named is MAP/microtubule affinity-regulating kinase 3 (Homo sapiens) (UniProt P27448). Conditions: at 0.1 µM.
MAP/microtubule affinity-regulating kinase 3 (Homo sapiens), sequence (P27448 whole entry, looked up): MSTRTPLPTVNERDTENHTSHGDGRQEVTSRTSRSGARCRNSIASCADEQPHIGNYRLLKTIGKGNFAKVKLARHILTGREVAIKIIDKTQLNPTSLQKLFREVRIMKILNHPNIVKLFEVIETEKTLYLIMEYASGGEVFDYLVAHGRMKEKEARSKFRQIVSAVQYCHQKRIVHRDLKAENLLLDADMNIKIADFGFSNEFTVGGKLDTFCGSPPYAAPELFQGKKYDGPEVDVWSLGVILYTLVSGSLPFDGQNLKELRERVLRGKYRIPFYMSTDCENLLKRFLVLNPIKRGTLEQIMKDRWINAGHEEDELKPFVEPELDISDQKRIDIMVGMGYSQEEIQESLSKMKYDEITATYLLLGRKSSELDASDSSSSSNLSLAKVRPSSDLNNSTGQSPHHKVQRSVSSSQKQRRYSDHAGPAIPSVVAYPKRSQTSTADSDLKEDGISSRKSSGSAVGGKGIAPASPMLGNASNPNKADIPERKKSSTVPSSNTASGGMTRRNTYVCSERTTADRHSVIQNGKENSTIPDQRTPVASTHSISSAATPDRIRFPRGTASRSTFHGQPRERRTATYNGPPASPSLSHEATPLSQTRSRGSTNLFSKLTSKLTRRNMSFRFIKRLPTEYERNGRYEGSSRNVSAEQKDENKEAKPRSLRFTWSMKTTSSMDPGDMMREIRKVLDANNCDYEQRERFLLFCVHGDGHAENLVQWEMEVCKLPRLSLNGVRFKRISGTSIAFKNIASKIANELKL
Assay [11] has the same target. The note with it: at 1 µM.
Assay [12] has as its target T2, MAP/microtubule affinity-regulating kinase 4 (Homo sapiens) (UniProt Q96L34).
T2 sequence (whole entry): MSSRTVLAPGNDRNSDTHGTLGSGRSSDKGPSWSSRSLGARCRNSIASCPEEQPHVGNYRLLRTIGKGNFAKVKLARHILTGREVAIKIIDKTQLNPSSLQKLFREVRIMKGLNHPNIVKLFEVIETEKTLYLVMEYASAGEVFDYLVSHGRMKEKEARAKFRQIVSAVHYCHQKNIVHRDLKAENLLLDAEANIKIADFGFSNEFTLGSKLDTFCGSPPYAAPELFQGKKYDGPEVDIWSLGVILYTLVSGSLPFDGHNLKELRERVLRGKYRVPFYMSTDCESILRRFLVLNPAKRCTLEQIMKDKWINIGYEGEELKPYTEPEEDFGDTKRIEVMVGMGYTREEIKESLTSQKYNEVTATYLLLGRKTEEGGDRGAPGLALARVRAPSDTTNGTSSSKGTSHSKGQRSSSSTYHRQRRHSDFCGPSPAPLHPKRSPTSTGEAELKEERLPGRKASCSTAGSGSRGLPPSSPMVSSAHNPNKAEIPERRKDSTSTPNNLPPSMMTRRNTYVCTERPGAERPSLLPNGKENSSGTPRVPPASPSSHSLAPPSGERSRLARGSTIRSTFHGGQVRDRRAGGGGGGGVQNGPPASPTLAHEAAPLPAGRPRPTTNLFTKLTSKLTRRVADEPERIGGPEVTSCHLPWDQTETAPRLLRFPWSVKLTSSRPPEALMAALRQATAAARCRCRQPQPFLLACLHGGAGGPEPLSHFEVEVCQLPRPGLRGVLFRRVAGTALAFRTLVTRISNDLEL
Conditions: at 0.1 µM.

Assay [13] has as its target T2, MAP/microtubule affinity-regulating kinase 4 (Homo sapiens). The note with it: at 1 µM.
Assay [14] concerns the target Maternal embryonic leucine zipper kinase (Homo sapiens) (UniProt Q14680). Conditions: at 0.1 µM.
The target is the same in assay [15]. The note with it: at 1 µM.
Assay [16] has as its target MAP kinase-interacting serine/threonine-protein kinase 1 (Homo sapiens) (UniProt Q9BUB5). Conditions: at 0.1 µM.
Assay [17] shares this target. The note with it: at 1 µM.
Assay [18] deals with MAP kinase-interacting serine/threonine-protein kinase 2 (Homo sapiens) (UniProt Q9HBH9). The note with it: at 0.1 µM.
MAP kinase-interacting serine/threonine-protein kinase 2 (Homo sapiens), sequence (Q9HBH9 whole entry, looked up): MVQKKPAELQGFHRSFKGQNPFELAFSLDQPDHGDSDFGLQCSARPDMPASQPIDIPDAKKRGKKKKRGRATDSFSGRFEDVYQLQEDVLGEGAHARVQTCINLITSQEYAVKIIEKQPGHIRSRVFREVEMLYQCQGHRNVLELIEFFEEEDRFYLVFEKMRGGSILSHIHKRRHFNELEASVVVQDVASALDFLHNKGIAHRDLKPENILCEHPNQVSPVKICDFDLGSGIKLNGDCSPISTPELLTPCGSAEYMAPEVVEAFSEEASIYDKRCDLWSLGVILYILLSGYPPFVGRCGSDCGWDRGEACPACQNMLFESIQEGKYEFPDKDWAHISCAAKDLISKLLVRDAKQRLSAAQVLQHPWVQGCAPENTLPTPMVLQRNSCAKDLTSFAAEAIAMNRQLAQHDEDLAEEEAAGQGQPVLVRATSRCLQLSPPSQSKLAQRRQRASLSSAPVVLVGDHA
The target is the same in assay [19]. The note with it: at 1 µM.
Assay [20] deals with Serine/threonine-protein kinase MARK2 (Homo sapiens) (UniProt Q7KZI7). Conditions: at 0.1 µM.
Serine/threonine-protein kinase MARK2 (Homo sapiens), sequence (Q7KZI7 whole entry): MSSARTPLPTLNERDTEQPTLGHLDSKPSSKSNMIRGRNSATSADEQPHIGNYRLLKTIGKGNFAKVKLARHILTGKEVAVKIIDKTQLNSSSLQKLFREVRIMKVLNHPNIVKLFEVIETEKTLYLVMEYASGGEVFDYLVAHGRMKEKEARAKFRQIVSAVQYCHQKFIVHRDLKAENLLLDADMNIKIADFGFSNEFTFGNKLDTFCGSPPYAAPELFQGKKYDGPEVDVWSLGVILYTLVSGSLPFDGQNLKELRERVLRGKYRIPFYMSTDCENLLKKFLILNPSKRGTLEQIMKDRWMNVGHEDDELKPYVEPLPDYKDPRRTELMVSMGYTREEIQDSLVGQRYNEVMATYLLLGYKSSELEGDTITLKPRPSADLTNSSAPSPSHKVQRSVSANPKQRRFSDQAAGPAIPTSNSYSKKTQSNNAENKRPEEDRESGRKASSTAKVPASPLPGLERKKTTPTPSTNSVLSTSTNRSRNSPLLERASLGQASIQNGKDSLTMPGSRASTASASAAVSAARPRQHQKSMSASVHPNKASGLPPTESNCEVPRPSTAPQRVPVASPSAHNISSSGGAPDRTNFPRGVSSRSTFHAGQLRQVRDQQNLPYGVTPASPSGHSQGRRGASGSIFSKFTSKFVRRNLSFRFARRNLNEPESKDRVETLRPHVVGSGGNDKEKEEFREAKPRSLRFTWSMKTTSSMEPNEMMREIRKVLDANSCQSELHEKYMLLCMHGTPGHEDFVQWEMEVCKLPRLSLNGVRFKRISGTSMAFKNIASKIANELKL

Maternal embryonic leucine zipper kinase (Homo sapiens), sequence (Q14680 whole entry, looked up): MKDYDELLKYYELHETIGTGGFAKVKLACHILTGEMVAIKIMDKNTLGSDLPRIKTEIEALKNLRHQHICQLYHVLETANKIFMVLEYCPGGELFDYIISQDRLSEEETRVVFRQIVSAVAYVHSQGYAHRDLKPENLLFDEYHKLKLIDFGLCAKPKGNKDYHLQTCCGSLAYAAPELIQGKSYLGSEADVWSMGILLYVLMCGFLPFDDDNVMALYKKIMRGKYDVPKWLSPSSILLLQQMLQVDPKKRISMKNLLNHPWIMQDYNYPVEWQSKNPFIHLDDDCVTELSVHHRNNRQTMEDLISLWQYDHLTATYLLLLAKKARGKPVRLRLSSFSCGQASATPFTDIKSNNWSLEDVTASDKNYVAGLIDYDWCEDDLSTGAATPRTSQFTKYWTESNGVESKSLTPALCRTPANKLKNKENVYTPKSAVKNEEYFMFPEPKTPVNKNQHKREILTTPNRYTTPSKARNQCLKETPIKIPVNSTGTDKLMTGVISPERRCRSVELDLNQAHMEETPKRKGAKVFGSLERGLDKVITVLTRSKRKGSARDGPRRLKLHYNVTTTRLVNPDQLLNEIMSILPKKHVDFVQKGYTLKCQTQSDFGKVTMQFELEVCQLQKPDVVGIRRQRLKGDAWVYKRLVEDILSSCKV
MAP kinase-interacting serine/threonine-protein kinase 1 (Homo sapiens), sequence (Q9BUB5 whole entry, looked up): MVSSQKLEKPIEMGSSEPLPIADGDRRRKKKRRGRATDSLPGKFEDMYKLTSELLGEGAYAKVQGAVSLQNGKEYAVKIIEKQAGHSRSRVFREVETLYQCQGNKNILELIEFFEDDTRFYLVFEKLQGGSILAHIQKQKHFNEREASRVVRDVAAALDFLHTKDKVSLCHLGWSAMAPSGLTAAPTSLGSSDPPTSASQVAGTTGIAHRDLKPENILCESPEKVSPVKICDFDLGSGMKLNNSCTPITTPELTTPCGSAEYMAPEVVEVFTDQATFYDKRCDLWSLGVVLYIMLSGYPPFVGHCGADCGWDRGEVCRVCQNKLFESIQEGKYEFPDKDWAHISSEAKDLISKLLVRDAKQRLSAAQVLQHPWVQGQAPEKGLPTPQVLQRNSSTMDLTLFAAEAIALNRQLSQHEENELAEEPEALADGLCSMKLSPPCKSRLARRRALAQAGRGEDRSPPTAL
MAP kinase-activated protein kinase 3 (Homo sapiens), sequence (Q16644 whole entry, looked up): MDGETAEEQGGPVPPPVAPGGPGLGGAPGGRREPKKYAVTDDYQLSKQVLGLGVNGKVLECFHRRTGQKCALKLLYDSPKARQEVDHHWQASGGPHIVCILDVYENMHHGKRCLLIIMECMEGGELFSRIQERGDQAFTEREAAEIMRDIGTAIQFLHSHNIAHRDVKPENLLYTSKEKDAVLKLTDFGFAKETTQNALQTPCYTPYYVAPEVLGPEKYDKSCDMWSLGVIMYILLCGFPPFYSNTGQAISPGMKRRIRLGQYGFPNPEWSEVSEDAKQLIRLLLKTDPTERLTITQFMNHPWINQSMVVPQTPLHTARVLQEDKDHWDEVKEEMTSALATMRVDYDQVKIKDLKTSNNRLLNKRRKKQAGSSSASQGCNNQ

As a reminder, the inhibition is the relative decrease from the control value, in per cent. With `CNC(=O)c1cncc(/C=C/c2ccccc2Cl)c1`, the inhibition was 1.77% in assay [1]; 0.59% in assay [2]; -3.35% in assay [3]; 0.55% in assay [4]; 1.05% in [5]; 0.66% in assay [6]. Besides, the inhibition in assay [7] was -0.89%; in assay [8], 1.46%; in [9], 5.24%; in [10] it was 1.01%; in assay [11], -4.55%; in assay [12], -0.44%. The inhibition in assay [13] is 2.25%; in assay [14] it was 0.11%; in [15], -3.52%; in assay [16], 4.17%; in [17], 23.1%; in [18], 6.83%. The results for the inhibition in [19] and in assay [20] were 17.6% and 1.5%, respectively.

For `COc1cc2c(cc1Nc1nc(Nc3ccsc3C(N)=O)c3cc[nH]c3n1)N(C(=O)CN(C)C)CCC2(C)C`, the inhibition was 5.25% in assay [1]; 1.46% in assay [2]; 5.94% in [3]; -0.48% in assay [4]; -0.86% in assay [5]; -0.72% in [6]. The inhibition was -0.02% in [7]; 6.98% in assay [8]; 11.9% in assay [9]; 5.88% in assay [10]; 7.59% in assay [11]; 4.25% in assay [12]. The inhibition worked out at 6.44% in [13]; 6.08% in assay [14]; 14.8% in assay [15]; 3.09% in assay [16]; 6.26% in [17]; 1.36% in assay [18]. Further, the inhibition in assay [19] was found to be 3.03%; in assay [20] it was 1.24%.

In the case of `Cc1ccc2c(-c3ccnc(Nc4ccccc4)n3)c(-c3ccc(F)cc3)nn2n1`, the inhibition worked out at 5.85% in assay [1]; 1.21% in assay [2]; 1.97% in assay [3]; 1.27% in assay [4]; 1.49% in assay [5]; 32.5% in assay [6]. Moreover, the inhibition in assay [7] came to 36%; in assay [8], 2.17%; in assay [9], 2.96%; in assay [10], 3.81%; in [11] it was 0.65%; in [12], 1.31%. Moreover, the inhibition in assay [13] amounted to 1.67%; in [14], 1.41%; in assay [15] it was 5.51%; in assay [16], 0.98%; in [17], 1.88%; in assay [18], 0.04%. In addition, the inhibition in assay [19] was found to be 0.75%; in assay [20] it was 0.87%.

As for `CCOc1ccc2c(-c3ccnc(Nc4cccc(C(F)(F)F)c4)n3)cnn2n1`, the inhibition in assay [1] is 1.54%; in assay [2], 1.21%; in assay [3] it was 3.6%; in [4], 0.79%; in assay [5], -0.24%; in assay [6], 2.73%. Besides, the inhibition in [7] is 1.86%; in assay [8], 2.43%; in assay [9], 3.98%; in [10] it was 1.6%; in [11], 0.96%; in assay [12] it was 1.1%. For the same molecule, the inhibition in assay [13] was 1.8%; in assay [14] it was 1.46%; in assay [15] it was 3.63%; in assay [16], 2.65%; in [17], 4.31%; in assay [18], -0.81%. For the same molecule, the inhibition was determined as 3.49% in assay [19] and 0.02% in [20].

As to `CC(C)(CO)CNC(=O)c1ccc2c(c1)/C(=N/Nc1ccc(S(N)(=O)=O)cc1)C(=O)N2`, the inhibition in [1] was 0.07%; in assay [2] it was 0.04%; in assay [3], 1.76%; in assay [4], -0.45%; in assay [5], -1.03%; in assay [6] it was 2.49%. The inhibition is 2.07% in [7]; 10.3% in assay [8]; 52.5% in [9]; 5.88% in [10]; 36.6% in assay [11]; 7.2% in [12]. The inhibition in assay [13] is 42.6%; in assay [14] it was 18.8%; in assay [15] it was 72.7%; in [16], 0.85%; in assay [17], 3.37%; in assay [18] it was -0.26%. The inhibition in assay [19] was determined as 9.44%; in assay [20], 3.29%.

Regarding `CCCN(CCS(C)(=O)=O)Cc1ccc(-c2ccc3ncnc(Nc4ccc(OCc5cccc(F)c5)c(Cl)c4)c3c2)o1`, the inhibition in assay [1] is 8.65%; in assay [2] it was 0.95%; in [3], 0.44%; in [4] it was 3.34%; in assay [5] it was 3.18%; in assay [6], 7.91%. The inhibition in [7] was 7.63%; in [8], 0.08%; in assay [9] it was 0.29%; in assay [10], -1.25%; in assay [11] it was -0.4%; in assay [12], 0.58%. The inhibition is -0.36% in assay [13]; 3.57% in [14]; 3.34% in assay [15]; 3.79% in assay [16]; 9.77% in assay [17]; 2.98% in [18]. The inhibition in assay [19] is 10.9%; in [20] it was -0.65%.

Consider `COc1ccc2c(-c3ccnc(Nc4cccc(OC(F)(F)F)c4)n3)cnn2n1`, for which the inhibition was 5.37% in assay [1]; 0.72% in [2]; 0.97% in [3]; 2.32% in assay [4]; 2.88% in assay [5]; 4.5% in [6]. Moreover, the inhibition in assay [7] stood at 5.2%; in assay [8], 2.92%; in assay [9], 6.68%; in assay [10], 0.91%; in [11], 6.67%; in assay [12], 1.08%. In addition, the inhibition in [13] was 3.99%; in [14], 1.72%; in assay [15], 11.1%; in assay [16], 3.13%; in [17], 9.47%; in assay [18], 2.32%. The results for the inhibition in assay [19] and in assay [20] were 8.78% and -0.54%, respectively.
